Results from PMC8384837, “Expanding the binding specificity for RNA recognition by a PUF domain”.

What was measured:
Test in all cases: yeast three-hybrid, YBZ-1, SC-Leu-His + 0.5 mM 3-AT, 4 days
Details in all cases: tags: N-Gal4 AD-HA kept; label: inside an RPR1-promoter hybrid RNA with tandem MS2 sites; ssRNA
[1] = biological target: PUM1 PUF domain R1-KAN (Homo sapiens, UniProt Q14671 828-1176, S863K;R864A;Q867N)
Outline: (§1)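 Pumilio-1 PUF domain libraries, randomized (NNK) at the three base-contacting residues of each repeat, were co-expressed with matching RNA elements from a centromeric plasmid in strain YBZ-1 (LexA–MS2 coat fusion, HIS3 reporter). Transformants were plated on SC-Leu (input) and SC-Leu-His + 0.5 mM 3-AT (selection) for four days, and repeat regions were PCR-amplified and Illumina-sequenced. The interaction score is the log2 change in variant frequency from input to selection, with pseudocount 1 where absent.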

[2] = biological target: PUM1 PUF domain R3-YRW (Homo sapiens, UniProt Q14671 828-1176, C935Y;Q939W)
Outline: as §1

[3] = biological target: T1, PUM1 PUF domain R6-WHR (Homo sapiens, UniProt Q14671 828-1176, N1043W;Y1044H;Q1047R)
T1 sequence: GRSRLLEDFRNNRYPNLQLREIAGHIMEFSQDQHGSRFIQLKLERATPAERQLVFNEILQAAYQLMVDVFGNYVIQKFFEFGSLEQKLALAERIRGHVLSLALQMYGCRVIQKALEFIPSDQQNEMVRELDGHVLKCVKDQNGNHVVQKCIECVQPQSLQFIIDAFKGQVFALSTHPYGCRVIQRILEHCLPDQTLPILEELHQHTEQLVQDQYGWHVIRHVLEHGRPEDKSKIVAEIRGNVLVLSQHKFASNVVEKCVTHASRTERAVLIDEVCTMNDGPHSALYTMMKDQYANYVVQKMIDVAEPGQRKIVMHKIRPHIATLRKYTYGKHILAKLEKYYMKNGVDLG
Outline: as §1

[4] = biological target: PUM1 PUF domain R5-LYR (Homo sapiens, UniProt Q14671 828-1176, C1007L;R1008Y;Q1011R)
Outline: as §1

[5] = biological target: PUM1 PUF domain R5-SVV (Homo sapiens, UniProt Q14671 828-1176, C1007S;R1008V;Q1011V)
Outline: as §1

[6] = biological target: PUM1 PUF domain R3-CRI (Homo sapiens, UniProt Q14671 828-1176, Q939I)
Outline: as §1

[7] = biological target: PUM1 PUF domain R3-TRT (Homo sapiens, UniProt Q14671 828-1176, C935T;Q939T)
Outline: as §1

[8] = biological target: PUM1 PUF domain R4-DWT (Homo sapiens, UniProt Q14671 828-1176, N971D;H972W;Q975T)
Outline: as §1

[9] = biological target: PUM1 PUF domain R3-LFE (Homo sapiens, UniProt Q14671 828-1176, C935L;R936F;Q939E)
Outline: as §1

[10] = biological target: PUM1 PUF domain R3-API (Homo sapiens, UniProt Q14671 828-1176, C935A;R936P;Q939I)
Outline: as §1

[11] = biological target: PUM1 PUF domain R5-DFS (Homo sapiens, UniProt Q14671 828-1176, C1007D;R1008F;Q1011S)
Outline: as §1

[12] = biological target: PUM1 PUF domain R3-RQS (Homo sapiens, UniProt Q14671 828-1176, C935R;R936Q;Q939S)
Outline: as §1

[13] = biological target: PUM1 PUF domain R4-PWQ (Homo sapiens, UniProt Q14671 828-1176, N971P;H972W)
Outline: as §1

[14] = biological target: PUM1 PUF domain R4-FNG (Homo sapiens, UniProt Q14671 828-1176, N971F;H972N;Q975G)
Outline: as §1

[15] = biological target: PUM1 PUF domain R4-RHI (Homo sapiens, UniProt Q14671 828-1176, N971R;Q975I)
Outline: as §1

[16] = biological target: PUM1 PUF domain R1-KWS (Homo sapiens, UniProt Q14671 828-1176, S863K;R864W;Q867S)
Outline: as §1

[17] = biological target: PUM1 PUF domain R2-SIP (Homo sapiens, UniProt Q14671 828-1176, N899S;Y900I;Q903P)
Outline: as §1

[18] = biological target: PUM1 PUF domain R2-RRA (Homo sapiens, UniProt Q14671 828-1176, N899R;Y900R;Q903A)
Outline: as §1

[19] = biological target: PUM1 PUF domain R1-RKL (Homo sapiens, UniProt Q14671 828-1176, S863R;R864K;Q867L)
Outline: as §1

[20] = biological target: PUM1 PUF domain R1-KTQ (Homo sapiens, UniProt Q14671 828-1176, S863K;R864T)
Outline: as §1

For “GGCUAGAACUAGUGGAUCCCCCGGCGCCCGGCGGCUCGAGCCCGGGUAAGUGUAAAUGGUCUGCAUGCCGCCGGGCGCCAUGCCUGCAGGUCGACUCUAGAAAACAUG”, which binding signal [1] is on record?
The binding signal was 2.46 log2 enrichment (interaction score).

How did the binding signal [2] turn out when “GGCUAGAACUAGUGGAUCCCCCGGCGCCCGGCGGCUCGAGCCCGGGUAAGUGUAAGUAGUCUGCAUGCCGCCGGGCGCCAUGCCUGCAGGUCGACUCUAGAAAACAUG” was run?
The binding signal was 4.4 log2 enrichment (interaction score).

For “GGCUAGAACUAGUGGAUCCCCCGGCGCCCGGCGGCUCGAGCCCGGGUAAGUGUAAAUAGUCUGCAUGCCGCCGGGCGCCAUGCCUGCAGGUCGACUCUAGAAAACAUG”, which binding signal [3] is on record?
The binding signal was 3.96 log2 enrichment (interaction score).

What about the binding signal [4] of the same sequence?
The binding signal was 4.43 log2 enrichment (interaction score).

And the binding signal [5]?
Its binding signal is 0.43 log2 enrichment (interaction score).

What about the binding signal [6] of the same sequence?
Its binding signal is 3.93 log2 enrichment (interaction score).

What about the binding signal [7] of the same sequence?
Its binding signal is 4.01 log2 enrichment (interaction score).

And the binding signal [8]?
Its binding signal is 6.18 log2 enrichment (interaction score).

What about the binding signal [9] of the same sequence?
The binding signal was 3.02 log2 enrichment (interaction score).

And the binding signal [10]?
Its binding signal is 3.13 log2 enrichment (interaction score).

Which binding signal [4] does the source give for “GGCUAGAACUAGUGGAUCCCCCGGCGCCCGGCGGCUCGAGCCCGGGUAAGUGUUAAUAGUCUGCAUGCCGCCGGGCGCCAUGCCUGCAGGUCGACUCUAGAAAACAUG” here?
Its binding signal is 3.43 log2 enrichment (interaction score).

What about the binding signal [11] of the same sequence?
The binding signal was 5.63 log2 enrichment (interaction score).

“GGCUAGAACUAGUGGAUCCCCCGGCGCCCGGCGGCUCGAGCCCGGGUAAGUGUAAUUAGUCUGCAUGCCGCCGGGCGCCAUGCCUGCAGGUCGACUCUAGAAAACAUG” was tested. Which binding signal [7] did it give?
Its binding signal is 1.8 log2 enrichment (interaction score).

What about the binding signal [9] of the same sequence?
The binding signal was 1.57 log2 enrichment (interaction score).

What about the binding signal [12] of the same sequence?
Its binding signal is 4.09 log2 enrichment (interaction score).

For “GGCUAGAACUAGUGGAUCCCCCGGCGCCCGGCGGCUCGAGCCCGGGUAAGUGUAUAUAGUCUGCAUGCCGCCGGGCGCCAUGCCUGCAGGUCGACUCUAGAAAACAUG”, which binding signal [13] is on record?
Its binding signal is 5.05 log2 enrichment (interaction score).

And the binding signal [14]?
Its binding signal is 4.34 log2 enrichment (interaction score).

What about the binding signal [15] of the same sequence?
Its binding signal is 3.1 log2 enrichment (interaction score).

With “GGCUAGAACUAGUGGAUCCCCCGGCGCCCGGCGGCUCGAGCCCGGGUAAGUGUAAAUCGUCUGCAUGCCGCCGGGCGCCAUGCCUGCAGGUCGACUCUAGAAAACAUG” as the sequence, how does the binding signal [16] read?
Its binding signal is 3.87 log2 enrichment (interaction score).

Which results are given for “GGCUAGAACUAGUGGAUCCCCCGGCGCCCGGCGGCUCGAGCCCGGGUAAGUGUGAAUAGUCUGCAUGCCGCCGGGCGCCAUGCCUGCAGGUCGACUCUAGAAAACAUG”?
binding signal [4]: 0.51 log2 enrichment (interaction score); binding signal [5]: 3.44 log2 enrichment (interaction score)

Which results are given for “GGCUAGAACUAGUGGAUCCCCCGGCGCCCGGCGGCUCGAGCCCGGGUAAGUGUAAAGAGUCUGCAUGCCGCCGGGCGCCAUGCCUGCAGGUCGACUCUAGAAAACAUG”?
binding signal [17]: 3.71 log2 enrichment (interaction score); binding signal [18]: 2.69 log2 enrichment (interaction score)

With “GGCUAGAACUAGUGGAUCCCCCGGCGCCCGGCGGCUCGAGCCCGGGUAAGUGUCAAUAGUCUGCAUGCCGCCGGGCGCCAUGCCUGCAGGUCGACUCUAGAAAACAUG” as the sequence, how does the binding signal [4] read?
The binding signal was 3.17 log2 enrichment (interaction score).

What does the source list for “GGCUAGAACUAGUGGAUCCCCCGGCGCCCGGCGGCUCGAGCCCGGGUAAGUGUAAAUUGUCUGCAUGCCGCCGGGCGCCAUGCCUGCAGGUCGACUCUAGAAAACAUG”?
binding signal [19]: 2.52 log2 enrichment (interaction score); binding signal [16]: 3.62 log2 enrichment (interaction score); binding signal [20]: 5.82 log2 enrichment (interaction score)
